The whole screen tested about 310,000 compounds, of which about 2,200 (0.71%) showed an effect of 50% or more. Effects have a minus sign here. The full list was thinned out, with strong results kept by preference.
What follows are compounds tested against human ether-à-go-go-related gene (hERG) potassium channel (human, UniProt Q12809) (assay: primary screen, population patch clamp on CHO cells stably expressing hERG; higher = less effect of the substance).
human ether-à-go-go-related gene (hERG) potassium channel, sequence (Q12809 whole entry, looked up): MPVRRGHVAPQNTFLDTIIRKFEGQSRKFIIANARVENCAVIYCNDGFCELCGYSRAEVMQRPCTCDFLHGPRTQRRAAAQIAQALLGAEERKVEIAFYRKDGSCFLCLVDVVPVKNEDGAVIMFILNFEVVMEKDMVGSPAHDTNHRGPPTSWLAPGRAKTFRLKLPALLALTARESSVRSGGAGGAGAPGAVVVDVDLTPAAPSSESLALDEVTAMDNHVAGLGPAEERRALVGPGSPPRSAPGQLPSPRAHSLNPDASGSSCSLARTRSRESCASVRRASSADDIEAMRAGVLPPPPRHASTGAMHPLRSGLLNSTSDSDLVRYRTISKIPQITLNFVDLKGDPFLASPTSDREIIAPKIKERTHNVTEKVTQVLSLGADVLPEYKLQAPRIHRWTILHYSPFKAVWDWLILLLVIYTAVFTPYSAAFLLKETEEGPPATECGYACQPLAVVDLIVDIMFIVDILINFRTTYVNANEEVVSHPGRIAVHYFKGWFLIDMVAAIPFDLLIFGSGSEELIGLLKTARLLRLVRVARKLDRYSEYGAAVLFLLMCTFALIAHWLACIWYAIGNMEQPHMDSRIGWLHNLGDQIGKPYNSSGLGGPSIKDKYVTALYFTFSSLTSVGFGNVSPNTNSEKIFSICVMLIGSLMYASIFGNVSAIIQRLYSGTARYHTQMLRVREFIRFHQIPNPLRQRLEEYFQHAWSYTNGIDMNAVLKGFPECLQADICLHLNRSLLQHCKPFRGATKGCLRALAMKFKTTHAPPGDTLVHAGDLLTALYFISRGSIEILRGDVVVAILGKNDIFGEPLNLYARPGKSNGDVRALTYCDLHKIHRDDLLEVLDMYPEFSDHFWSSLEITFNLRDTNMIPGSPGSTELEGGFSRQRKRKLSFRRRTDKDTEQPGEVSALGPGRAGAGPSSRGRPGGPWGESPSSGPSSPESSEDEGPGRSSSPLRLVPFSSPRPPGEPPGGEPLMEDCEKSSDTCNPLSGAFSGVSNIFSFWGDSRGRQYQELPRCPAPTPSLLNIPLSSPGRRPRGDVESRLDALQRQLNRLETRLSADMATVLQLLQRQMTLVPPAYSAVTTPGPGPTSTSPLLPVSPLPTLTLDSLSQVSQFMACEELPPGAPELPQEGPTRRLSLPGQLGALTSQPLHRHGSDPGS

Row | SMILES | hERG current change (%, negative = inhibition) at 1uM
1 | CN1CCNC(=O)C1CC(=O)N1CC=C(c2ccc(F)cc2)CC1 (stereo not drawn) | 16.2%
2 | COc1ccc(-c2csc(N(CCCN(C)C)C(=O)c3ccccc3Cl)n2)cc1.Cl | -12.5%
3 | COc1cccc(CN2CC(C(=O)N3CCCCCCC3)CCC2=O)c1 (stereo not drawn) | 9.63%
4 | OCC1(Cc2ccc(Cl)cc2)CCN(Cc2ccccc2F)CC1 | -18.4%
5 | CC(C)(C)c1ccc(COn2ccnc2)cc1 | 21%
6 | CCOC(=O)C1(Cc2ccccc2)CCN(Cc2ccc3c(c2)OCCO3)CC1 | -0.488%
7 | O=C(CN(C(=O)c1csnn1)c1ccc(F)cc1)NCc1ccc(F)cc1 | 3.44%
8 | O=C(CP(=O)(c1ccccc1)c1ccccc1)N1CCCCC1 | 6.28%
9 | COc1ccc(CN(C(=O)COc2ccccc2)c2ccccc2C(=O)O)cc1 | 22%
10 | CCc1cc2c(=O)n(Cc3ccco3)c(SCC(=O)NCC3CCCO3)nc2s1 (stereo not drawn) | -60.5%
11 | CC(C)c1ccc(C(=O)NCCCN2CCN(CCCNC(=O)c3ccc(C(C)C)cc3)CC2)cc1 | -86.4%
12 | COc1ccc(C(=O)C2CCCN(Cc3cccn3-c3ccccn3)C2)c(C)c1 (stereo not drawn) | -84.8%
13 | Cc1cc(Cl)ccc1OCC(=O)NNC(=O)CCOc1ccccc1 | -0.757%
14 | COc1ccc(N2CCN(C(=O)C3CCCN(S(=O)(=O)c4cccc5cccnc45)C3)CC2)cc1 (stereo not drawn) | 5.91%
15 | Cc1ccc(C(=O)N/C(=C\c2ccc(-c3cc(Cl)ccc3Cl)o2)C(=O)NCc2cccnc2)cc1 | 5.35%
16 | OCCC1CN(CCCc2ccccc2)CCN1Cc1ccccc1 (stereo not drawn) | -35.6%
17 | COc1ccc(OCCN2CCN(C(=O)c3ccc(OC)c(OC)c3)CC2)cc1 | -35.6%
18 | O=C1NC(=O)C(CCc2ccncc2)(C2CCCCC2)C(=O)N1 | 11.2%
19 | c1ccc(CCC2CCCCN2Cc2cn[nH]c2-c2cc3ccccc3o2)nc1 (stereo not drawn) | -67%
20 | O=C(C1=NN[C@@H]2C(=O)N(c3cccc(F)c3)C(=O)[C@H]12)c1ccc2ccccc2n1 | 6.85%
21 | Cc1ccc2c(c1)N(C(=O)CCC(=O)NCCCN1CCN(C)CC1)CCO2 | 7.21%
22 | CC(C)(Oc1ccc(Cl)cc1)C(=O)N1CCN(c2ccccn2)CC1 | -1.81%

Row | SMILES | hERG current change (%, negative = inhibition) at 1uM
23 | CCCOC1OC(=O)c2c1ccc(OC)c2OC (stereo not drawn) | 11.9%
24 | COc1ccc(Cn2nnnc2C(c2ccc3ncccc3c2)N2CCN(C3CCCCC3)CC2)cc1 (stereo not drawn) | -79.3%
25 | Nc1nc(CN2CCCCCC2)nc(Nc2ccccc2)n1 | -31.9%
26 | O=C(Nc1ccccc1)c1nccn1Cc1ccc(F)cc1 | 11.3%
27 | Cc1ccc(-c2ccnc3c(Cl)c(C)nn23)cc1 | 13.3%
28 | O=C1NN=COc2ccccc21 | 4.08%
29 | CO/N=C/c1ccc(N2CCN(C(=O)c3cccc(C(F)(F)F)c3)CC2)c([N+](=O)[O-])c1 | -2.38%
30 | COc1c2c(cc3c1C(CC(O)Cc1ccccc1)N(C)CC3)OCO2 (stereo not drawn) | -14%
31 | COc1ccc(C(=O)C2CCCN(C(=O)CCc3ccccn3)C2)c(C)c1 (stereo not drawn) | 9.98%
32 | Cc1cccc(OCC(=O)Nc2ccc3c(c2)nc(CCN2CCN(c4ccccn4)CC2)n3C)c1 | -67%
33 | O=C(O)C(=O)O.c1ccc(-c2ccc(OCCCNC3CCCC3)cc2)cc1 | -54.9%
34 | COCCn1c(C)cc(/C=C2\NC(=S)N(C)C2=O)c1C | 9.65%
35 | COc1cc2c(cc1OC)CN(CC(=O)Nc1ccc3c(c1)OCO3)CC2 | 14.5%
36 | COc1ccccc1NS(=O)(=O)c1cccc(C(=O)NCC(c2ccco2)N2CCCCC2)c1 (stereo not drawn) | -0.284%
37 | N#Cc1ccc(CSc2nnc(-c3cccnc3)n2-c2ccccc2)cc1 | -26.5%
38 | CCC(=O)c1ccc(OCC(O)CNCCc2ccc(Cl)cc2)cc1 (stereo not drawn) | -69.9%
39 | O=C(c1ccc2c(c1)OCO2)C1CCCN(Cc2cc(F)ccc2-n2cccn2)C1 (stereo not drawn) | -78.2%
40 | O=C(NCCCn1cccn1)C1CCC(=O)N(Cc2ccccc2F)C1 (stereo not drawn) | 7.05%
41 | CCOS(=O)(=O)[O-].CC[n+]1c(/C=C/Nc2ccccc2)oc2ccc(OC)cc21 | -68.8%
42 | NC(=O)Nc1ccccc1C(=O)NCCc1ccccc1 | 9.22%
43 | Cc1ccccc1C(=O)Nc1ccnn1C1CCN(Cc2cccnc2)CC1 | -48.9%
44 | Cc1cc(OCC(=O)NC2CCN(Cc3ccccc3)CC2)c2c(C)c(C)c(=O)oc2c1 | 7.38%

Row | SMILES | hERG current change (%, negative = inhibition) at 1uM
45 | Cc1cc(-c2nn(-c3ccccc3F)cc2CN2CCN(c3ccncc3)CC2)c(C)s1 | -69.3%
46 | COCCn1c(SCC(=O)N2CCOCC2)nc2ccccc2c1=O | 5.32%
47 | CC[C@H]1CC2CN3CCc4c([nH]c5ccccc45)C(C(=O)OC)(C2)C13.Cl (stereo partly drawn) | 7.18%
48 | Cl.N=c1n(CCN2CCCC2)c2ccccc2n1CC(O)c1ccco1 (stereo not drawn) | -3.97%
49 | CCN(CC)c1ccc(CN2CCC(C(=O)NCc3ccc(C)cc3)CC2)cc1.O=C(O)C(=O)O | -13.2%
50 | Fc1ccccc1CNc1ccc(Cl)c(Cl)c1 | 11.7%
51 | CC(=O)c1ccc(Nc2c3c(c(C#N)c4nc5ccccc5n24)CCC3)cc1 | -67%
52 | CSc1nnc2c3ccccc3n(Cc3ccccc3)c2n1 | 19.2%
53 | CCCCC(=O)O[C@]1(C(=O)CO)CC[C@H]2[C@@H]3CCC4=CC(=O)CC[C@]4(C)[C@H]3[C@@H](O)C[C@@]21C | 11.4%
54 | CNc1nc(SC)nc2ccccc12 | 16.4%
55 | CCOc1ccc(C(=O)NCC(C)NC(=O)c2ccc(OCC)cc2)cc1 (stereo not drawn) | 22.5%
56 | CCCS(=O)(=O)c1c(S(=O)(=O)CCC)c2cnccn2c1C(=O)c1ccc(CC)cc1 | 0.628%
57 | Cc1ccc(S(=O)(=O)NCCC(=O)N2CCCCCCC2)cc1 | 22.3%
58 | S=C(Nc1ccccc1)Nc1ccc(Br)cc1 | 14.5%
59 | CCCCCCCNC(=O)C1(CC2CC(c3ccc(Cl)cc3)=NO2)CCN(C(=O)OC(C)(C)C)CC1 (stereo not drawn) | 18.9%
60 | O=c1[nH]c2ccccc2n1C1CCCCC1 | 7.5%
61 | C1CCN(c2nc(N3CCCCC3)nc(N3CCNCC3)n2)CC1 | 2.68%
62 | Cc1ccc(NS(=O)(=O)c2cccs2)cc1S(=O)(=O)N1CCCCCC1 | 16.5%
63 | CSc1ccc(CN2CCN(C(=O)COc3ccc(C)cc3)CC2)cc1.O=C(O)C(=O)O | -19.3%
64 | COc1cccc(NC(=O)Cn2nc(Cc3cccnc3)c3ccccc3c2=O)c1 | -8.3%
65 | CCOc1ccc(N2CC(C(=O)N3CCc4ccccc4C3)CC2=O)cc1 (stereo not drawn) | -67.1%
66 | Cc1cccc(NS(=O)(=O)c2cccs2)c1 | 10.7%

Row | SMILES | hERG current change (%, negative = inhibition) at 1uM
67 | COCCNc1c(-c2cc3ccc(C)c(C)c3[nH]c2=O)nc2ccccn12 | -77%
68 | COc1ccc(Nc2nnc(Cc3ccccc3)c(=O)[nH]2)c(OC)c1 | 8.03%
69 | Cc1ccc2oc(=O)cc(CN3CCN(C/C=C/c4ccccc4)CC3)c2c1 | -53.7%
70 | Cc1c(CN(C)C)c2c(n1Cc1ccccc1)C(=O)c1ccccc1-2.Cl | -79%
71 | CCCCc1nnc(NC(=O)COC)s1 | 16.3%
72 | Cc1cc(C)n(Cc2ccc(NC(=O)c3ccc(COc4ccccc4Br)cc3)cc2)n1 | -8.42%
73 | COc1ccc(C(=O)C2CCN(C(=O)c3ccc(OC)cc3)CC2)cc1 | -76%
74 | O=C(NCc1ccncc1)c1nc(-c2cccs2)no1 | -0.652%
75 | COc1ccc(C(=O)NC(=S)NCc2ccco2)cc1 | 15%
76 | Cc1ccc(S(=O)(=O)N2CCCCC2)cc1C(=O)N(CCc1ccccc1)Cc1ccccc1 | 12.2%
77 | CC(NC(=O)COC(=O)/C=C/c1ccco1)c1ccccc1 (stereo not drawn) | 8.61%
78 | O=c1cc(CN2CCN(Cc3ccccc3)CC2)c2cc(O)ccc2o1 | -39.4%
79 | O=C(NNC(=O)c1ccc(Cl)c(S(=O)(=O)Nc2ccc(Cl)cc2)c1)c1ccc(=O)[nH]c1 | 14.5%
80 | CCC(C)NCCCOc1ccc([N+](=O)[O-])cc1.O=C(O)C(=O)O (stereo not drawn) | -73.7%
81 | O=C(CCS(=O)(=O)Cc1ccccc1F)NCCc1ccc(Cl)cc1 | 5.86%
82 | CCOC(=O)c1cnc2ccc(OC)cc2c1NCc1ccccc1 | -33.4%
83 | FC(F)(F)c1ccncc1-c1nnc(C2CCCCC2)o1 | 15.5%
84 | COc1ccc(NC(C)=O)cc1S(=O)(=O)N1CCN(C/C=C/c2ccccc2)CC1 | -48.1%
85 | O=C(CCN1CCN(c2ccccc2)CC1)N/N=C/c1ccc([N+](=O)[O-])o1 | -58.5%
86 | Cc1ccc(C2=NN=C(NC(=O)CSc3nnc4c5ccccc5n(C)c4n3)SC2)cc1 | 8.27%
87 | CCn1nnc2cc(C(=O)Nc3cc(OC)cc(OC)c3)ccc21 | 19.3%

From article PMC4336329 (PLoS ONE, 2015)
